Values joined by “and” are separate entries in the source; they are usually repeats but may differ in a detail not shown here. Equal values may be shown once. About 2,000 (36%) of roughly 5,500 compounds were called active. Another 18% or so got no clear call; they are omitted. Rule as the data show it: active = normalized growth mostly below about 0.91 (no sharp cut-off); inconclusive = no clear call, values can overlap the other calls; inactive = mostly above about 0.92. This is one part of the list.
Test: chemical genetic growth profiling, strain panel (AID 1159580);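 also: tested at 20 µM; growth read once vehicle control cultures reached saturation at 30 °C; 1 = growth at the plate median or of vehicle wells; lower values mean less growth of the strain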
Conditions: S. cerevisiae deletion strains, growth OD

Measured: normalized growth

CC(C(=O)O)c1ccc(-c2ccccc2)c(F)c1 (stereo unspecified)
1 (inactive) and 0.73 (active): locus YJL095W, strain BCK1, stronger effect = lower value
inactive: locus YAL013W, strain DEP1, stronger effect = lower value 0.952 | locus YAL021C, strain ccr4, stronger effect = lower value 0.978 | locus YAL026C, strain drs2, stronger effect = lower value 0.949 | locus YAL030W, strain snc1, stronger effect = lower value 0.99 | locus YBL061C, strain skt5, stronger effect = lower value 1 | locus YBR009C, strain hhf1, stronger effect = lower value 0.984 | locus YBR021W, strain FUR4, stronger effect = lower value 0.936 | locus YBR023C, strain chs3, stronger effect = lower value 1.02 | locus YBR171W, strain sec66, stronger effect = lower value 0.968 | locus YBR229C, strain ROT2, stronger effect = lower value 0.993 | locus YBR231C, strain swc5, stronger effect = lower value 0.974 | locus YBR279W, strain paf1, stronger effect = lower value 1.01 | locus YCL011C, strain gbp2, stronger effect = lower value 1 | locus YCL016C, strain dcc1, stronger effect = lower value 1.02 | locus YCL029C, strain bik1, stronger effect = lower value 0.944 | locus YCL061C, strain MRC1, stronger effect = lower value 0.99 | locus YCL069W, strain vba3, stronger effect = lower value 0.99 | locus YCR088W, strain abp1, stronger effect = lower value 0.978 | locus YDL005C, strain med2, stronger effect = lower value 0.965 | locus YDL035C, strain GPR1, stronger effect = lower value 0.958 | locus YDL040C, strain nat1, stronger effect = lower value 0.995 | locus YDL074C, strain BRE1, stronger effect = lower value 0.959 | locus YDL101C, strain DUN1, stronger effect = lower value 1.01 | locus YDL192W, strain arf1, stronger effect = lower value 0.974 | locus YDR001C, strain nth1, stronger effect = lower value 0.977 | locus YDR069C, strain doa4, stronger effect = lower value 1.02 | locus YDR159W, strain sac3, stronger effect = lower value 0.913 | locus YDR162C, strain NBP2, stronger effect = lower value 0.936 | locus YDR195W, strain ref2 0.985 | locus YDR297W, strain sur2, stronger effect = lower value 0.992 | locus YDR318W, strain mcm21, stronger effect = lower value 0.979 | locus YDR334W, strain swr1, stronger effect = lower value 0.972 | locus YDR335W, strain msn5, stronger effect = lower value 1.01 | locus YDR388W, stronger effect = lower value 0.963 | locus YDR392W, strain spt3, stronger effect = lower value 0.748 | locus YDR502C, strain sam2, stronger effect = lower value 0.968 | locus YEL003W, strain gim4, stronger effect = lower value 0.967 | locus YEL037C, strain rad23, stronger effect = lower value 0.983 | locus YEL061C, strain CIN8 (second series), stronger effect = lower value 0.979 | locus YEL061C, strain CIN8, stronger effect = lower value 0.963 | locus YER015W, strain faa2, stronger effect = lower value 1 | locus YER016W, strain bim1, stronger effect = lower value 0.971 | locus YER110C, stronger effect = lower value 0.974 | locus YER111C, strain swi4, stronger effect = lower value 0.977 | locus YER155C, strain BEM2 (second series), stronger effect = lower value 0.979 | locus YER155C, strain BEM2, stronger effect = lower value 0.93 | locus YER167W, strain BCK2, stronger effect = lower value 0.974 | locus YFR010W, strain ubp6, stronger effect = lower value 0.997 | locus YGL086W, strain mad1, stronger effect = lower value 0.974 | locus YGL167C, strain pmr1, stronger effect = lower value 0.983 | locus YGL173C, strain kem1, stronger effect = lower value 0.968 | locus YGL227W, strain vid30, stronger effect = lower value 0.991 | locus YGL240W, strain doc1, stronger effect = lower value 0.953 | locus YGL248W, strain PDE1, stronger effect = lower value 1 | locus YGL253W, strain hxk2, stronger effect = lower value 0.98 | locus YGR135W, strain pre9, stronger effect = lower value 1.04 | locus YGR252W, strain gcn5, stronger effect = lower value 1.04 | locus YHR013C, strain ard1, stronger effect = lower value 1.05 | locus YHR027C, strain rpn1, stronger effect = lower value 0.994 | locus YHR079C, strain IRE1 (second series), stronger effect = lower value 0.959 | locus YHR094C, strain hxt1, stronger effect = lower value 0.951 | locus YHR129C, strain ARP1, stronger effect = lower value 0.99 | locus YHR142W, strain chs7, stronger effect = lower value 1.01 | locus YHR200W, strain rpn10, stronger effect = lower value 0.978 | locus YIL066C, strain RNR3, stronger effect = lower value 0.981 | locus YIL073C, strain SPO22, stronger effect = lower value 1.01 | locus YIR030C, strain dcg1, stronger effect = lower value 0.963 | locus YJL092W, strain hpr5, stronger effect = lower value 0.99 | locus YJL095W, strain BCK1 (second series), stronger effect = lower value 0.988 | locus YJL115W, strain asf1, stronger effect = lower value 0.982 | locus YJL129C, strain trk1, stronger effect = lower value 0.933 | locus YJL134W, strain LCB3, stronger effect = lower value 0.975 | locus YJL154C, strain vps35, stronger effect = lower value 0.984 | locus YJL164C, strain tpk1, stronger effect = lower value 0.992 | locus YJL166W, strain qcr8, stronger effect = lower value 1.01 | locus YJL168C, strain set2, stronger effect = lower value 0.959 | locus YJL187C, strain SWE1 (second series), stronger effect = lower value 0.989 | locus YJL187C, strain SWE1, stronger effect = lower value 0.985
0.944 (inactive) and 0.704 (active): locus YHR030C, strain SLT2, stronger effect = lower value
active: locus YDL185W, strain tfp1, stronger effect = lower value 0.869 | locus YDR101C, strain arx1, stronger effect = lower value 0.917 | locus YDR137W, strain rgp1, stronger effect = lower value 0.821 | locus YGL078C, strain dbp3, stronger effect = lower value 0.913 | locus YHR079C, strain IRE1, stronger effect = lower value 0.774 | locus YIL125W, strain kgd1, stronger effect = lower value 0.868

Reference: PubChem BioAssay AID1159580 (chemical genetic matrix, 2015)
